The source made the active and inactive calls. Unless noted, the rule behind the calls is not given here.

Among the data in PubChem BioAssay are z-score and composite z-score values, retold here.

A short description of assay [1]: resazurin metabolic signal in HepG2 cells – cell-based, resazurin fluorescence, 24 h, PK04 Diversity Set, profiling panel (AID 1172). As to conditions: HepG2 viability, higher = more signal. A general note: The colour change of resazurin is a common sign of viable cells or microbes.
Assay [2] is described as follows: budding yeast growth changes without added modifier – OD600, strain BY4716, 24 h, basal condition, primary screen (AID 1173). As to conditions: S. cerevisiae BY4716 growth, OD600, 24 h; higher = more signal, called active from +8 up or from −8 down.
Assay [3] can be described thus: viability profiling in MM1S myeloma cells – cell-based, resazurin fluorescence, basal, 24 h, PK04 Diversity Set, profiling panel (AID 1174).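 Note: MM1S multiple myeloma cell line.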 As to conditions: higher = more signal, called active from +8 up or from −8 down.
Assay [4] has as its target Dihydroorotate dehydrogenase (quinone), mitochondrial (Plasmodium falciparum (isolate 3D7)) (UniProt Q08210). As to the kind of experiment: inhibition of P. falciparum DHODH – biochemical, C-terminal His tag, absorbance 600 nm, primary screen (AID 1175).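 Note: recombinant parasite enzyme with a five histidine tag at its C terminus.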 As to conditions: PfDHODH enzyme, DCIP absorbance 600 nm; higher = more signal, called active from +8 up or from −8 down.

A short description of assay [5]: inhibition of PAO1 biofilm formation – strain PAO1, LB-PBS medium, absorbance 600 nm, primary screen (AID 1176). As to conditions: P. aeruginosa PAO1 growth/biofilm, A600, 12 h; higher = more signal.
Assay [6] can be described thus: growth modulation of vineyard yeast isolate – strain RM11-1a, OD600, basal, 24 h, primary screen (AID 1177).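 Note: cultures grown under basal conditions with no added stressor.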 As to conditions: S. cerevisiae RM11-1a growth, OD600, 24 h; higher = more signal, called active from +8 up or from −8 down.
A short description of assay [7]: growth of efflux-deficient E. coli DRC39 – strain DRC39, OD650, 24 h, E. coli filamentation inducers, primary screen (AID 1178).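 Note: growth measured as culture turbidity by optical density at 650 nm.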 As to conditions: E. coli DRC39 acrAB, higher = more signal, called active from +8 up or from −8 down.
The nature of assay [8]: growth of efflux-deficient E. coli DRC39 – strain DRC39, OD650, 48 h, E. coli filamentation inducers, primary screen (AID 1179).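 Note: screen aims at cell division blockers that make cells filament.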 As to conditions: E. coli DRC39 delta-acrAB growth, higher = more signal, called active from +8 up or from −8 down.
Assay [9] in a line: viability profiling in RPMI8226 myeloma cells – cell-based, resazurin fluorescence, basal, 24 h, PK04 Diversity Set, profiling panel (AID 1180).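 Note: RPMI8826 multiple myeloma cell line at 5000 cells per well.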 As to conditions: higher = more signal.
Assay [10] addresses E3 ubiquitin-protein ligase XIAP (Homo sapiens) (UniProt P98170). The assay can be described thus: small molecules binding XIAP protein – biophysical, small-molecule microarray, fluorescence 635 nm, primary screen (AID 1181).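 Note: score merges 667 nm emission and signal to noise over triplicate slides.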 As to conditions: higher = more signal.
For assay [11], the system named is XIP peptide (Xip251-270) binding. The assay can be described thus: XIP fragment 251-270 binding compounds – biochemical, small-molecule microarray, fluorescence 635/667 nm, 0.1 µg/mL protein, primary screen (AID 1182). As to conditions: fluorescent protein binding, 635 nm, higher = more signal, called active from +8 up or from −8 down.
In assay [12] the test system is XIP peptide (Xip251-270). As to the kind of experiment: compounds binding XIP fragment 251-270 – biochemical, small-molecule microarray, fluorescence 635/667 nm, 0.5 µg/mL protein, primary screen (AID 1183). As to conditions: fluorescence 635 nm, higher = more signal.
The nature of assay [13]: blood-stage malaria parasite viability loss – strain 3D7, DAPI fluorescence, 100 nL, primary screen (AID 1184).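 Note: parasites grown inside human red blood cells in medium with human serum.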 As to conditions: P. falciparum 3D7 growth, 3 d, higher = more signal.
Assay [14] has as its target Homeobox protein Hox-A13 (Mus musculus) (UniProt Q62424). The assay can be described thus: disruptors of Hoxa13 oligonucleotide interaction – biochemical, fluorescence polarization, labeled oligonucleotide, primary screen (AID 1185). As to conditions: Hoxa13:DNA binding, 15 min, higher = more signal, called active from +8 up or from −8 down.
Assay [15] is described as follows: blockers of DNA damage checkpoint Chk1 activation – imaging, HeLa, hydroxyurea, phospho-Chk1 antibody, percent positive cells, primary screen (AID 1186). As to conditions: hydroxyurea-induced phospho-Chk1 immunofluorescence imaging, higher = more signal.
Assay [16] is described as follows: blockers of DNA damage checkpoint Chk1 activation – imaging, HeLa, hydroxyurea, phospho-Chk1 nuclear intensity, primary screen (AID 1187). As to conditions: hydroxyurea-induced phospho-Chk1 immunofluorescence imaging, higher = more signal.

Dihydroorotate dehydrogenase (quinone), mitochondrial (Plasmodium falciparum (isolate 3D7)), sequence (Q08210 whole entry, looked up): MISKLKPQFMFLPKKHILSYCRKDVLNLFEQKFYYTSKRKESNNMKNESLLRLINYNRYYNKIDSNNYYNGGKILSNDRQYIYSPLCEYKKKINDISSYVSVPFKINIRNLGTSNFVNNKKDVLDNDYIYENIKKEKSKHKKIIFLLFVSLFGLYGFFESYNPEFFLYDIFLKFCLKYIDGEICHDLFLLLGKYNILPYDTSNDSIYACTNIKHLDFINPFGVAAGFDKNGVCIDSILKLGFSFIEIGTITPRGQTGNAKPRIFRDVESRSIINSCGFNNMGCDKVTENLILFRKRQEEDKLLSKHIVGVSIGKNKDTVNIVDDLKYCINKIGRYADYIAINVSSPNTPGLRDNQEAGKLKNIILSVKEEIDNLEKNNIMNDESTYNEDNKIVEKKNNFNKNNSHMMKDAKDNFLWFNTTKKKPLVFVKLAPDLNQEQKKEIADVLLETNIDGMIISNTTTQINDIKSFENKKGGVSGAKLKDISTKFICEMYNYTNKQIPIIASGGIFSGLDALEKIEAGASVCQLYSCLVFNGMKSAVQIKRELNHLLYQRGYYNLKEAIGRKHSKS
E3 ubiquitin-protein ligase XIAP (Homo sapiens), sequence (P98170 whole entry, looked up, the tested form may be a part): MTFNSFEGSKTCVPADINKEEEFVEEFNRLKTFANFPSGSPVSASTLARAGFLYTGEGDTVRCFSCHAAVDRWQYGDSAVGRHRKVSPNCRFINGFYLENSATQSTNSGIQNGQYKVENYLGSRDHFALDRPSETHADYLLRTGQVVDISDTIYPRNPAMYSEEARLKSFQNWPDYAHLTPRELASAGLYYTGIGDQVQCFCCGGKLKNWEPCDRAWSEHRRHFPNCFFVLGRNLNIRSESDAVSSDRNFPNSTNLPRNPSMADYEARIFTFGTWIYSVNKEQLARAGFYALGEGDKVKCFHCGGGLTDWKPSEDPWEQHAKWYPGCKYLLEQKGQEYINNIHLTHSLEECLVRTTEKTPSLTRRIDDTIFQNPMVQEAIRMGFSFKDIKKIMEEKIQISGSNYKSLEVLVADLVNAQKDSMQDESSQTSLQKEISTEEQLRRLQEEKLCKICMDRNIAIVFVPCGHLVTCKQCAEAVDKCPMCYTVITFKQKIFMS
Homeobox protein Hox-A13 (Mus musculus), sequence (Q62424 whole entry, looked up): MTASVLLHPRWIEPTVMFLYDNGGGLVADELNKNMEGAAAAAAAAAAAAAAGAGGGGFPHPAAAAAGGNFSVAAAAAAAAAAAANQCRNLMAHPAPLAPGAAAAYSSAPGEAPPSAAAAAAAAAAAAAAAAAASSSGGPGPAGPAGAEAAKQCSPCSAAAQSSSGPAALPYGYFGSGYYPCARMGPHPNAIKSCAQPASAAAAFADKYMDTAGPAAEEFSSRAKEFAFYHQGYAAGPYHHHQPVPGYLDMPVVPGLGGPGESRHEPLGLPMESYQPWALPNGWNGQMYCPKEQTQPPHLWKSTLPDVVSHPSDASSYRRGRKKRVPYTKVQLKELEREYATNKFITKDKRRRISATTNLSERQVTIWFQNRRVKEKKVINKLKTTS

As to `COc1cc(CO)cc(I)c1O[C@H]1C=C(C(=O)NCCO)C[C@@H](N(C(=O)c2cc3ccccc3oc2=O)C2CCCCCC2)[C@@H]1O`, the z-score was -0.163 in [1]; -1.66 (inactive) in [2]; 1.11 (inactive) in assay [3]; -0.377 (inactive) in assay [5]; -0.0819 (inactive) in assay [6]; 2.12 (inactive) in [7]. Further, the z-score in assay [8] is 0.435 (inactive); in assay [9], -0.335; in assay [13], -1.8; in assay [14] it was -7.6 (inactive); in [15], 0.21 (inactive); in assay [16], 0.722 (inactive). For the same compound, the composite z-score in assay [4] was -0.346 (inactive); in [10], -0.154; in [11], -0.207 (inactive); in assay [12] it was 0.466.

Regarding `O=C1O[C@H](c2ccccc2)[C@H](c2ccccc2)N2[C@H]1[C@@H](C(=O)NC[C@H](O)c1ccccc1)[C@]1(C(=O)Nc3ccccc31)[C@H]2c1ccc(O)cc1`, the z-score in assay [1] was -1; in assay [2] it was 0.0934 (inactive); in [3], -1.16 (inactive); in [5] it was 0.346 (inactive); in assay [6], 1.46 (inactive); in [7], 0.759 (inactive). In addition, the z-score was 0.315 (inactive) in assay [8]; -2.77 in [9]; -0.834 in assay [13]; -4.25 (inactive) in assay [14]; -0.0383 (inactive) in assay [15]; 0.188 (inactive) in [16]. For the same compound, the composite z-score was 0.668 (inactive) in [4], 0.166 in [10], 1.5 (inactive) in assay [11] and 0.665 in assay [12].

Take `COCCOC(=O)N1C(=O)[C@@]2(c3cc(C#CC4(O)CCCCCC4)ccc31)[C@H](C(=O)Nc1nc3ccccc3s1)[C@H]1C(=O)O[C@H](c3ccccc3)[C@H](c3ccccc3)N1[C@@H]2c1ccccc1OCCO`: the z-score in assay [1] is 0.709; in assay [2], 0.504 (inactive); in [3] it was -1.15 (inactive); in assay [5], 0.249 (inactive); in assay [6], 1.78 (inactive); in [7], -0.632 (inactive). In addition, the z-score is 0.635 (inactive) in [8]; -0.435 in assay [9]; -1.43 in assay [13]; 2.95 (inactive) in [14]; 0.203 (inactive) in assay [15]; 0.693 (inactive) in assay [16]. Moreover, the composite z-score was -0.747 (inactive) in [4], -0.0118 in assay [10], 1.77 (inactive) in assay [11] and 0.748 in assay [12].

Take `C=CCN1Cc2ccccc2[C@@H]2OC(c3ccc(OCCCO)cc3)=N[C@]2(CCS(=O)(=O)c2ccccc2)C1=O`: the z-score in assay [1] was 0.277; in assay [2], 1.28 (inactive); in assay [3], -0.751 (inactive); in assay [5], 1.4 (inactive); in assay [6] it was 1.38 (inactive); in [7] it was 0.61 (inactive). For the same compound, the z-score was 0.713 (inactive) in [8]; -0.764 in assay [9]; -2.3 in assay [13]; -2.43 (inactive) in assay [14]; -0.386 (inactive) in [15]; -0.386 (inactive) in [16]. Moreover, the composite z-score in assay [4] was 0.651 (inactive); in assay [10], -0.123; in assay [11], 0.3 (inactive); in [12], 0.799.

In the case of `[N-]=[N+]=Nc1ccccc1C[C@@]1(C(=O)N2CCCCC2)N=C(c2ccc(OCCCO)cc2)O[C@@H]1c1ccccc1N=[N+]=[N-]`, the z-score is -0.45 in [1]; -0.893 (inactive) in assay [2]; -2.09 (inactive) in assay [3]; 0.578 (inactive) in [5]; 1.48 (inactive) in assay [6]; 0.472 (inactive) in assay [7]. The z-score in assay [8] is 0.208 (inactive); in assay [9], -3.1; in assay [13], -2.42; in [14], -4.67 (inactive); in [15], -0.425 (inactive); in assay [16], -0.286 (inactive). The composite z-score in assay [4] was -0.0853 (inactive); in assay [10], -0.0102; in [11], 0.973 (inactive); in assay [12], 0.0553.

As to `CO[C@H]1O[C@H](CO)[C@@H](OC(=O)Nc2ccc(Br)cc2)[C@@H]2OC(=O)[C@H](Cc3cccc(Br)c3)C/C=C/C[C@@H](Cc3cccc(Br)c3)C(=O)O[C@@H]12`, the z-score is -1.34 in assay [1]; -1.89 (inactive) in assay [2]; -1.79 (inactive) in assay [3]; 0.594 (inactive) in [5]; 0.459 (inactive) in assay [6]; 0.778 (inactive) in assay [7]. Also, the z-score was 0.69 (inactive) in assay [8]; -1.45 in assay [9]; -1.55 in [13]; 1.51 (inactive) in assay [14]; -0.423 (inactive) in assay [15]; -0.471 (inactive) in assay [16]. For the same compound, the composite z-score was -2.81 (inactive) in [4], -0.16 in assay [10], 0.406 (inactive) in assay [11] and 0.467 in [12].

`COCCCNC(=O)[C@@]1(Sc2ccc(C)cc2)CC(=O)N(Cc2ccccc2Cl)[C@@H]1c1ccc(CO)cc1`: the z-score is 0.683 in assay [1]; -0.209 (inactive) in [2]; 0.306 (inactive) in [3]; 0.366 (inactive) in assay [5]; -0.964 (inactive) in [6]; 1.08 (inactive) in assay [7]. The z-score in assay [8] is 0.709 (inactive); in assay [9], 0.761; in [13], -1.63; in assay [14], -2.28 (inactive); in assay [15], -0.63 (inactive); in assay [16], -1.1 (inactive). For the same compound, the composite z-score in assay [4] was -1.08 (inactive); in assay [10], 0.145; in [11], 0.906 (inactive); in assay [12], 0.887.

On to `O=C1O[C@H](c2ccccc2)[C@H](c2ccccc2)N2[C@H]1[C@@H](C(=O)NC[C@H](O)c1ccccc1)[C@]1(C(=O)Nc3ccc(C#CC4=CCCCC4)cc31)[C@H]2c1ccccc1OCCO`, for which the z-score is -2.02 in assay [1]; 1.89 (inactive) in assay [2]; -6.77 (inactive) in assay [3]; 2.9 (inactive) in assay [5]; 1.96 (inactive) in [6]; -0.561 (inactive) in assay [7]. Moreover, the z-score in [8] was 0.105 (inactive); in assay [9] it was -6.5; in assay [13], -0.285; in assay [14], 1.5 (inactive); in [15] it was 0.0263 (inactive); in assay [16] it was -0.294 (inactive). In addition, the composite z-score in assay [4] was -0.894 (inactive); in [10], -0.144; in assay [11], -0.0939 (inactive); in [12] it was 0.203.

Turning to `O=C1O[C@@H](c2ccccc2)[C@@H](c2ccccc2)N2[C@@H](c3ccc(OCCO)cc3)[C@]3(C(=O)Nc4ccc(C#CCCO)cc43)[C@@H](C(=O)NC[C@H](O)c3ccccc3)[C@H]12`, the z-score was 0.148 in assay [1]; 1.49 (inactive) in assay [2]; 0.428 (inactive) in assay [3]; 2.78 (inactive) in assay [5]; 2.97 (inactive) in [6]; 0.968 (inactive) in assay [7]. Moreover, the z-score in assay [8] is 1 (inactive); in assay [9], 0.671; in assay [13], -0.271; in assay [14], -3.67 (inactive); in assay [15], -0.174 (inactive); in assay [16] it was -0.317 (inactive). Further, the composite z-score was 1.47 (inactive) in [4], -0.0249 in [10], 0.0796 (inactive) in assay [11] and 0.822 in assay [12].
